{
  "source": "paper PMC5913336",
  "about": "“True equilibrium measurement of transcription factor-DNA binding affinities using automated polarization microscopy”",
  "data": [
    {"biological_target": "T1, Optix (Drosophila melanogaster, UniProt Q95RW8 139-229)", "T1 sequence": "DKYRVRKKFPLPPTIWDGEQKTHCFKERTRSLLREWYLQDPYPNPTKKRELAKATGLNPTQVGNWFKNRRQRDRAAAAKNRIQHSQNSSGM", "assay": "FP; 33 mM phosphate pH 7.0, 90 mM NaCl, 0.01% Tween 20, 0.1 mM DTT, 0.5% agarose; room temperature", "settings": "tags: N-GST (pGEX-6P-1, kept); dsDNA, one strand shown", "values": [
      {"sequence": "AGAGTGATATCT", "binding signal": "3.39 Kd / Kd of best base at the position"},
      {"sequence": "AGAGTGATAACT", "binding signal": "12.1 Kd / Kd of best base at the position"},
      {"sequence": "AGAGTGTTAGCT", "binding signal": "34.8 Kd / Kd of best base at the position"},
      {"sequence": "AGGGTGATAGCT", "binding signal": "5.49 Kd / Kd of best base at the position"},
      {"sequence": "AGATTGATAGCT", "binding signal": "6.38 Kd / Kd of best base at the position"},
      {"sequence": "CGAGTGATAGCT", "binding signal": "5.01 Kd / Kd of best base at the position"},
      {"sequence": "AGAGTGATAGTT", "binding signal": "5.68 Kd / Kd of best base at the position"},
      {"sequence": "AGAGTGATAGCC", "binding signal": "4.04 Kd / Kd of best base at the position"},
      {"sequence": "AGAGTGGTAGCT", "binding signal": "39.7 Kd / Kd of best base at the position"},
      {"sequence": "AGAGTGAAAGCT", "binding signal": "1670 Kd / Kd of best base at the position"},
      {"sequence": "AGAGTGATAGCA", "binding signal": "5.73 Kd / Kd of best base at the position"},
      {"sequence": "AGAGTAATAGCT", "binding signal": "23.7 Kd / Kd of best base at the position"},
      {"sequence": "AGAGTGATCGCT", "binding signal": "9.37 Kd / Kd of best base at the position"},
      {"sequence": "AGAGTGATAGAT", "binding signal": "16.1 Kd / Kd of best base at the position"},
      {"sequence": "AGAGTGATACCT", "binding signal": "2.57 Kd / Kd of best base at the position"},
      {"sequence": "AGACTGATAGCT", "binding signal": "1.06 Kd / Kd of best base at the position"},
      {"sequence": "TGAGTGATAGCT", "binding signal": "4.48 Kd / Kd of best base at the position"},
      {"sequence": "AGAGTGATGGCT", "binding signal": "127 Kd / Kd of best base at the position"},
      {"sequence": "AGAATGATAGCT", "binding signal": "6.11 Kd / Kd of best base at the position"},
      {"sequence": "AGAGTGCTAGCT", "binding signal": "95.1 Kd / Kd of best base at the position"},
      {"sequence": "AGAGTGACAGCT", "binding signal": "185 Kd / Kd of best base at the position"},
      {"sequence": "ACAGTGATAGCT", "binding signal": "3.68 Kd / Kd of best base at the position"},
      {"sequence": "AGAGAGATAGCT", "binding signal": "9.88 Kd / Kd of best base at the position"},
      {"sequence": "AGAGTGATAGGT", "binding signal": "4.85 Kd / Kd of best base at the position"},
      {"sequence": "AGAGTGATAGCG", "binding signal": "7.84 Kd / Kd of best base at the position"},
      {"sequence": "AGAGTGAGAGCT", "binding signal": "35.9 Kd / Kd of best base at the position"},
      {"sequence": "ATAGTGATAGCT", "binding signal": "1.01 Kd / Kd of best base at the position"},
      {"sequence": "AGAGTTATAGCT", "binding signal": "25 Kd / Kd of best base at the position"},
      {"sequence": "AGTGTGATAGCT", "binding signal": "6.5 Kd / Kd of best base at the position"},
      {"sequence": "GGAGTGATAGCT", "binding signal": "2.35 Kd / Kd of best base at the position"},
      {"sequence": "AGAGTGATTGCT", "binding signal": "49 Kd / Kd of best base at the position"},
      {"sequence": "AGAGGGATAGCT", "binding signal": "8.18 Kd / Kd of best base at the position"},
      {"sequence": "AAAGTGATAGCT", "binding signal": "1.14 Kd / Kd of best base at the position"}
    ]},
    {"biological_target": "D (Drosophila melanogaster, UniProt Q24533 127-229)", "sequence (Q24533 127-229)": "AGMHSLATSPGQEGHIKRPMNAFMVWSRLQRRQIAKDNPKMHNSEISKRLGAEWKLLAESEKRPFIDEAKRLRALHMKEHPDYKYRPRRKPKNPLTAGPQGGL", "assay": "FP; 33 mM phosphate pH 7.0, 90 mM NaCl, 0.01% Tween 20, 0.1 mM DTT, 0.5% agarose; room temperature", "settings": "tags: N-GST (pGEX-6P-1, kept); dsDNA, one strand shown", "values": [
      {"sequence": "GACGATTGTTCTTG", "binding signal": "12.4 Kd / Kd of best base at the position"},
      {"sequence": "GACCACTGTTCTTG", "binding signal": "40.3 Kd / Kd of best base at the position"},
      {"sequence": "GACCATAGTTCTTG", "binding signal": "40.3 Kd / Kd of best base at the position"},
      {"sequence": "GACCATTGATCTTG", "binding signal": "31.7 Kd / Kd of best base at the position"},
      {"sequence": "GACCAATGTTCTTG", "binding signal": "44.4 Kd / Kd of best base at the position"},
      {"sequence": "GACCATTGTTATTG", "binding signal": "3.41 Kd / Kd of best base at the position"}
    ]}
  ]
}
